Values without a mark were called inactive. Records with an inconclusive call do not appear. The source holds several records for some structures; these can differ, active in one and inactive in another. Calls of active or inactive are those of the source. Unless noted, calls follow the shape of the dose curve; as a rule, active = well fitted curve in the direction sought with a large enough effect; inconclusive = small, poorly fitted or top-dose-only effect, or another doubt; inactive = no such curve, though single readings can be large; an effect the other way counts as inactive or inconclusive.

Assay [1] is described as follows: Confirmation and Secondary Assay for Modulators of Hemoglobin Beta Chain Splicing at IVS2 654 locus (AID 910).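 Also: HeLa cells stably carrying EGFP split by mutant beta-globin IVS2-654 intron; per-well total GFP intensity by laser scanning cytometry after 2-day treatment.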 Summed up: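 Readout: per-well total peak green fluorescence (488 nm ex, 500–520 nm em) from objects 5–250 µm, reflecting correct splicing of an EGFP-654 reporter. Compounds were applied for 2 days at 37 °C to overnight-plated HeLa EGFP-654 cells; controls were DMSO and 500 nM IVS2-654 PNA.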

The nature of assay [2]: Confirmation and Secondary Assay for Modulators of Hemoglobin Beta Chain Splicing at IVS2 705 locus (AID 930).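 Also: HeLa cells stably expressing the EGFP-705 splicing reporter; GFP fluorescence per well restored by corrected splicing of the IVS2-705 intron in EGFP; series mostly up to about 46 µM.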 Summed up:
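Fluorescence gain (488 nm laser, 500-520 nm PMT) reflects restored correct splicing of a mutant IVS2-705 intron inside EGFP in stably transfected HeLa cells after 2-day compound treatment.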

Assay [3] deals with Cytochrome P450 3A4 (Homo sapiens) (UniProt P08684). In words: qHTS Assay for Inhibitors and Substrates of Cytochrome P450 3A4 (AID 884). Also: nearly all actives have a fitted effect of over 50% in size. Also: potency is read from the fitted curve at half-maximal effect. The essentials: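 20 nM human CYP3A4 with 25 uM Luciferin-PPXE (at KM) in 200 mM KPO4, preincubated 10 min with compound; NADPH regeneration started a 60 min RT reaction. Luciferin detected by luminescence, normalized to 57 uM ketoconazole as full inhibition.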
Sequence of Cytochrome P450 3A4 (Homo sapiens) (P08684 whole entry, looked up): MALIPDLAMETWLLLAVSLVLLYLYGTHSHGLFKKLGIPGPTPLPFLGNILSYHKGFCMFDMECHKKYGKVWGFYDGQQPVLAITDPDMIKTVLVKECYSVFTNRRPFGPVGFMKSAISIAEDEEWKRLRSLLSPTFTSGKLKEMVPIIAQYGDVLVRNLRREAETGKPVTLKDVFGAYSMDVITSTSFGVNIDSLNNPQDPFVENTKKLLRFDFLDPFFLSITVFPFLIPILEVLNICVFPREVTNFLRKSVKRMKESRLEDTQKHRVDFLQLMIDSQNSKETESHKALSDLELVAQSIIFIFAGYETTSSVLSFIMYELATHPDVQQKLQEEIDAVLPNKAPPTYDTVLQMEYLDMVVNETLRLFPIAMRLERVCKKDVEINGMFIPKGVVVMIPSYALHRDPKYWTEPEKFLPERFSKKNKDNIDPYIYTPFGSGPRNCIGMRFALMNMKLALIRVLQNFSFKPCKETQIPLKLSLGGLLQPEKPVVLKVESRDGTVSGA
(In qHTS, concentration-response curves come from the screen itself.)

The target of assay [4] is Cytochrome P450 2C9 (Homo sapiens) (UniProt P11712). In words: qHTS Assay for Inhibitors and Substrates of Cytochrome P450 2C9 (AID 883). Also: nearly all actives have a fitted effect of over 60% in size. Also: potency is read from the fitted curve at half-maximal effect. The essentials:
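Luminescent read-out of deoxyluciferin hydroxylation, normalized to 57uM sulphaphenazole (AC100). Reaction: 10nM enzyme, 100uM Luciferin-H (equal to KM), 25mM KPO4, 10 min compound preincubation, then 60 min with NADPH regeneration, both at 37C.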

Assay [5] concerns the target Cytochrome P450 3A4 (Homo sapiens) (UniProt P08684). Description: qHTS Assay for Activators of Cytochrome P450 3A4 (AID 885). Also: nearly all actives have a fitted effect of over 65% in size. Summed up:
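20nM CYP3A4 + 25uM Luciferin-PPXE (=KM), 200mM KPO4; cpd 10 min RT; NADPH regen, 60 min RT; stop w/ detection buffer, 20 min; luminescence. Normalized to 57 uM ketoconazole.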

Assay [6] has as its target Cytochrome P450 2D6 (Homo sapiens) (UniProt P10635). In words: qHTS Assay for Inhibitors and Substrates of Cytochrome P450 2D6 (AID 891). Also: potency is read from the fitted curve at half-maximal effect; nearly all actives have a fitted effect of over 60% in size. Summed up:
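Human CYP2D6 (5 nM) with 30 uM Luciferin-ME EGE (at Km) in 100 mM KPO4, compound preincubated 10 min, then NADPH regeneration system for 60 min at room temperature. Luciferin read by luminescence; normalized to 1.43 uM quinidine.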

In assay [7] the target is Cytochrome P450 2C19 (Homo sapiens) (UniProt P33261). Description: qHTS Assay for Inhibitors and Substrates of Cytochrome P450 2C19 (AID 899). Also: nearly all actives have a fitted effect of over 60% in size. Also: potency is read from the fitted curve at half-maximal effect. Summed up:
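Luminescence readout of luciferin formed from 10uM Luciferin-H EGE (KM level) by 5 nM CYP2C19 in 50mM KPO4. 60 min NADPH-driven reaction at 37C after 10 min compound preincubation; data scaled to 57uM ketoconazole inhibition.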

The nature of assay [8]: qHTS Assay for Identification of Small Molecule Antagonists for Thrombopoietin (TPO) Signaling Pathway (AID 918). Also: potency is read from the fitted curve at half-maximal effect; nearly all actives have a fitted effect of over 60% in size. To be noted: TPO-dependent cell signaling reporter, antagonist mode. The essentials:
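Murine Ba/F3 cells expressing human TPO receptor and a Glycoprotein IIb promoter-luciferase reporter, IL-3-starved overnight, treated with compound plus TPO at EC50 (26 pM final). After 24 h at 37 C, luminescence read to detect inhibitors.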

The nature of assay [9]: qHTS Assay for Identification of Small Molecule Antagonists for NFkB Signaling Pathway (AID 895; active = well fitted inhibition curve with a large enough effect in the signal ratio, with a control signal flat, not every such curve was filed as active; the % refers to the signal ratio; also: potency is read from the fitted curve at half-maximal effect). Summed up: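 Beta-lactamase reporter read-out (460 and 530 nm emission ratio, 405 nm excitation, 2 hrs substrate loading RT) after 5 hr stimulation with 10 pM TNF alpha in compound-treated NFkB-bla ME-180 cells in low-serum medium.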
Assay [10] concerns the target Muscarinic acetylcholine receptor M1 (Rattus norvegicus) (UniProt P08482). Description: qHTS Assay for Antagonists of Acetylcholine Muscarinic M1 Receptor: Measurement of IP-One Response (AID 944). Also: potency is read from the fitted curve at half-maximal effect; nearly all actives have a fitted effect of over 75% in size. The essentials: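 CHO cells stably expressing rat M1, pretreated 10 min with compound, then stimulated 30 min with carbachol at EC80 (200 nM) in LiCl-containing buffer pH 7.4; IP1 accumulation read by HTRF competition (665/620 nm).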

In assay [11] the target is Pyruvate kinase (Leishmania mexicana) (UniProt Q27686). In words: qHTS Validation Assay for Inhibitors of Leishmania Mexicana Pyruvate Kinase (AID 945). The essentials:
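Compounds are tested as eight-point concentration series. Reactions contain 0.2 nM LmPYK E451W, 0.5 mM PEP, 0.1 mM ADP, 7 mM MgCl2 and 50 mM KCl at pH 7.2, run 1 h at room temperature, then read by PKLight luminescence.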

Assay [12] can be described thus: MultiTox-Fluor Cytotoxicity Assay - LYMP1-001 - Dead Cells (AID 946).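 Also: potency is read from the fitted curve at half-maximal effect; cells exposed to compound for 16 h.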 The essentials:
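AC50 from Hill fit of concentration-response; data normalized to DMSO (basal) and 15 uM tetraoctylammonium bromide (100%). LYMP1-001 lymphoblastoid cells, 2500/well, 16 hr compound at 37 C; dead-cell protease fluorescence, Ex/Em 485/520.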

The target of assay [13] is Guanine nucleotide-binding protein G(i) subunit alpha-1 (Homo sapiens) (UniProt P63096). In words: qHTS Assay for Inhibitors of RGS12 GoLoco Motif Activity (Green Fluorophore) (AID 879).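 Also: negative values mean loss of peptide binding seen as reduced polarization.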 The essentials:
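Fluorescence polarization assay: 50 nM Gαi1 with 10 nM FITC-labeled RGS12 GoLoco peptide in 10 mM Tris pH 7.5, 150 mM NaCl, 0.1 mM GDP, 0.05% NP40, 10 min at room temperature with compound.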

Assay [14] addresses Muscarinic acetylcholine receptor M1 (Rattus norvegicus) (UniProt P08482). Description: qHTS Assay for Antagonists of Acetylcholine Muscarinic M1 Receptor: Kinetic Measurement of Intracellular Calcium Response (AID 943). Also: nearly all actives have a fitted effect of over 75% in size. Also: potency is read from the fitted curve at half-maximal effect. The essentials: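 CHO cells expressing rat M1 receptor, Fluo-4 loaded, preincubated 10 min with compound, then stimulated with EC80 carbachol (100 nM final). Kinetic calcium fluorescence over 4 min; response taken as peak over basal signal.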

Sequence of Muscarinic acetylcholine receptor M1 (Rattus norvegicus) (P08482 whole entry, looked up): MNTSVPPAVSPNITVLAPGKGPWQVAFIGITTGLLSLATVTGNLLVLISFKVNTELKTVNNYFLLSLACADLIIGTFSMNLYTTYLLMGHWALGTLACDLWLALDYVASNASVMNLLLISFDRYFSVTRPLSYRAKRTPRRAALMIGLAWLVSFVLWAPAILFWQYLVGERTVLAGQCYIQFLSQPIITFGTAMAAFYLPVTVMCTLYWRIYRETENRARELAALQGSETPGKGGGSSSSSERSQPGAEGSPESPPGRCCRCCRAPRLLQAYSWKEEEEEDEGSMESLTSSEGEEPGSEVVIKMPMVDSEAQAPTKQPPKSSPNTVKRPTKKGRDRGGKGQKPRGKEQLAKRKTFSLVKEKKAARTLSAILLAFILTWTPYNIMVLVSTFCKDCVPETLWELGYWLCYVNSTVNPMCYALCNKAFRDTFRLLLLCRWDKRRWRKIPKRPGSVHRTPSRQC
Sequence of Cytochrome P450 2D6 (Homo sapiens) (P10635 whole entry, looked up): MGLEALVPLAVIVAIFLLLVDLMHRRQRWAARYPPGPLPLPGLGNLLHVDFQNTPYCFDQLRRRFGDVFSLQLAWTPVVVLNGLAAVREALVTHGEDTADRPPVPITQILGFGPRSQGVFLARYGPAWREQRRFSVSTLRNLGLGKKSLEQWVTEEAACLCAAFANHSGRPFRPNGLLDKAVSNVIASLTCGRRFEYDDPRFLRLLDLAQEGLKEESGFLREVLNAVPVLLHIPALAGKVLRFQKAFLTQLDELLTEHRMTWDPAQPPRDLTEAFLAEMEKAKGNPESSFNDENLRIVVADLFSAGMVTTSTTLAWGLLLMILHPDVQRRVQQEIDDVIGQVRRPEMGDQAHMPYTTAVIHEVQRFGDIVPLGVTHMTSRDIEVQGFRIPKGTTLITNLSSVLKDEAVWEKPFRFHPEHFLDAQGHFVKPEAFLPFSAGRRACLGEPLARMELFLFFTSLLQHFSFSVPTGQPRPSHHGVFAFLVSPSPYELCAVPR
Sequence of Cytochrome P450 2C19 (Homo sapiens) (P33261 whole entry, looked up): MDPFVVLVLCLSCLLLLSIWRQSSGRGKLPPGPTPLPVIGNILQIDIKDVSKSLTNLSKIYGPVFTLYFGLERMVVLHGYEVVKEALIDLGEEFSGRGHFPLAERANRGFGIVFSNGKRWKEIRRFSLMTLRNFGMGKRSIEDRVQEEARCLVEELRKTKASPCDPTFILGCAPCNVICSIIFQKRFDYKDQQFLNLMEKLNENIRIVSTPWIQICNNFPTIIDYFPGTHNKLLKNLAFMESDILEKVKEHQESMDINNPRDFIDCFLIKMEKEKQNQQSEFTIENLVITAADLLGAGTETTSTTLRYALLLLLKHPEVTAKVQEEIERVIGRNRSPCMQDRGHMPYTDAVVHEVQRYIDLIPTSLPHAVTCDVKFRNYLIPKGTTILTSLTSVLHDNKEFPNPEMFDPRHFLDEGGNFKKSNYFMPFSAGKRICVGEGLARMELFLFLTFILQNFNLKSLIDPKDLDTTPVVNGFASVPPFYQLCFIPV
Sequence of Cytochrome P450 2C9 (Homo sapiens) (P11712 whole entry, looked up): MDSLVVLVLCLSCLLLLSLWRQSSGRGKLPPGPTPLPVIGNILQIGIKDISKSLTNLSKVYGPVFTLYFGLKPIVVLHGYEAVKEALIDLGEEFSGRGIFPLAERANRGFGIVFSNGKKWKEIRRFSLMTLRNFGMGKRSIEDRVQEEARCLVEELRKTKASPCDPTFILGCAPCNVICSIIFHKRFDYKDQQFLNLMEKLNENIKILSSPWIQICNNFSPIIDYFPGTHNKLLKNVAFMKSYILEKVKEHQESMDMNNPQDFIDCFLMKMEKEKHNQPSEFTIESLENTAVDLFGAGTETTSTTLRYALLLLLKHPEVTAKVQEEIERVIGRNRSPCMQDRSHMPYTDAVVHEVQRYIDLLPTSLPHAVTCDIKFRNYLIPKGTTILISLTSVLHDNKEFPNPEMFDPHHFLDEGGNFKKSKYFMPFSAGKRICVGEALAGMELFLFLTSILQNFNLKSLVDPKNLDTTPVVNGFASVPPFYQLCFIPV
Sequence of Pyruvate kinase (Leishmania mexicana) (Q27686 2-499 E452W): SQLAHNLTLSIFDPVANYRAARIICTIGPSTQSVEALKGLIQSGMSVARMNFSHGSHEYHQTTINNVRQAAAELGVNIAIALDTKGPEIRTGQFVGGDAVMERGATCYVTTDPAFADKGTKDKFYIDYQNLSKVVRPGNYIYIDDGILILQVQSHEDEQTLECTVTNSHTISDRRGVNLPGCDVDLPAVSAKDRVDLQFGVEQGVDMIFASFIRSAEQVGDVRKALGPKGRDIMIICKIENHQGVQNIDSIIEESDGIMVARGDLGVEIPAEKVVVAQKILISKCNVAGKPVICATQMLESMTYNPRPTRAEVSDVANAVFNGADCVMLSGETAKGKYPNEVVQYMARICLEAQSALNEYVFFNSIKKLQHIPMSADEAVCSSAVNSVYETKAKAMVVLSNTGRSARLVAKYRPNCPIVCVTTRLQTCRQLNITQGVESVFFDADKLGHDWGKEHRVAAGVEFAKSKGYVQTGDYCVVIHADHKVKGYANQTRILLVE
Sequence of Guanine nucleotide-binding protein G(i) subunit alpha-1 (Homo sapiens) (P63096 whole entry, looked up): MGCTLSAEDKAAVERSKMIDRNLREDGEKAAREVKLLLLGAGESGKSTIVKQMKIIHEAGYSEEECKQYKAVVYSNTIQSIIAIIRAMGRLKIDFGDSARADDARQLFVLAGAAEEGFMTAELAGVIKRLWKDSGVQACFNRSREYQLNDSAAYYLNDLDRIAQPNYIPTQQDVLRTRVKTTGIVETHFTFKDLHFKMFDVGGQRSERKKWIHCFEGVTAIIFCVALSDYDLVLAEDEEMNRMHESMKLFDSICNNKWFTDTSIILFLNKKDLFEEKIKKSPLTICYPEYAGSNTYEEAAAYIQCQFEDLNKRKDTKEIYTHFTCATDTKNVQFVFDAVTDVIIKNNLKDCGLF

For `Cc1ccc(-c2nc3ccc(C)cn3c2CC(=O)N(C)C)cc1`, the outcome in [1] and in assay [2] was inactive.

Turning to `CC[N+]1(C)CCCC(OC(=O)C(O)(c2ccccc2)c2ccccc2)C1` (centres undefined), the Potency result in [3] is “inactive”. The compound was classed as inactive in [1] and in assay [2].

In the case of `COc1ccc(Cc2nccc3cc(OC)c(OC)cc23)cc1OC`, the Potency was 12.6 µM (active) in assay [4], 12.6 µM (active) in assay [6], 5.01 µM (active) in assay [7] and 12.6 µM (active) in [8]. Besides, the outcome in assay [5], in assay [1] and in [2] was inactive.

Consider `O=C(O)c1ccc2[nH]cc(CCCCN3CC=C(c4ccccc4)CC3)c2c1`, for which the Potency entry in [3] is “inactive”.

For the compound `CN1C[C@H](CNC(=O)OCc2ccccc2)C[C@@H]2c3cccc4c3c(cn4C)C[C@H]21`, the Potency entry in assay [9] was “inactive”. The Potency in assay [8] is 10 µM (active); in [10] it was 15.8 µM (active). Also, in assay [11], the compound was classed as inactive.

For `Cc1nc2n(c(=O)c1CCN1CCC(c3noc4cc(F)ccc34)CC1)CCCC2`, the Potency in [6] is 3.16 µM (active); in assay [10], 12.6 µM (active).

With `CC(C)CC(N(C)C)C1(c2ccc(Cl)cc2)CCC1` (centres undefined), the compound was called inactive in assay [5], in assay [1] and in assay [2].

For `CC(C)=CC1C(C(=O)OCc2cccc(Oc3ccccc3)c2)C1(C)C` (centres undefined), the Potency result in assay [3] is “inactive”. For the same compound, the call in [1] and in [2] was inactive.

For the compound `COc1ccc(C(CN(C)C)C2(O)CCCCC2)cc1` (centres undefined), the Potency result in [3] is “inactive”. Moreover, the compound was classed as inactive in [1] and in assay [2].

Take `Cc1c(OCC(F)(F)F)ccnc1CS(=O)c1nc2ccccc2[nH]1` (centres undefined): the Potency in assay [6] was 31.6 µM (active).

For the compound `CC(CCc1ccccc1)NC(C)C(O)c1ccc(O)cc1` (centres undefined), the Potency entry in assay [3] was “inactive”. The result in assay [1] and in [2] was inactive.

On to `CCCN(CCC)CCc1cccc2c1CC(=O)N2`, for which the Potency result in assay [4] and in assay [7] was “inactive” each time. For the same compound, in assay [6], the Potency is 3.16 µM (active).

`COc1cc2c(c(OC)c1OC)-c1ccc(OC)c(=O)cc1[C@@H](NC(C)=O)CC2`: the Potency is 3.16 µM (active) in [4] and 0.794 µM (active) in [6].

For `CC(C)(C)NCC(O)c1cc(Cl)c(N)c(Cl)c1` (centres undefined), the call in assay [5], in assay [1] and in [2] was inactive.

`Cc1cc(SCc2sc(-c3ccc(C(F)(F)F)c(F)c3)nc2C)ccc1OCC(=O)O`: the Potency in [3] is 7.94 µM (active). Besides, the compound was classed as inactive in assay [5].

Consider `CCC(COC(=O)c1cc(OC)c(OC)c(OC)c1)(c1ccccc1)N(C)C` (centres undefined), for which the call in [1] and in assay [2] was inactive.

In the case of `CC(=O)Oc1ccccc1C(=O)Nc1ncc([N+](=O)[O-])s1`, in [12], the Potency is 39.8 µM (active).

`O=[N+]([O-])c1cc([As](=O)(O)O)ccc1O`: the Potency entry in assay [3] and in assay [7] was “inactive” throughout. Besides, the result in [1] and in assay [2] was inactive.

In the case of `CCC1C(=O)OCC1Cc1cncn1C` (centres undefined), in assay [5], the call was inactive.

For the compound `C=C(C)[C@H]1Cc2c(ccc3c2O[C@@H]2COc4cc(OC)c(OC)cc4[C@@H]2C3=O)O1`, the Potency in assay [7] is 1 µM (active).

Turning to `CC(=O)Nc1cc([As](=O)(O)O)ccc1O`, the Potency result in [3] was “inactive”. For the same compound, the compound was called inactive in [1] and in assay [2].

On to `Fc1ccc(C(OCCN2CCN(CCCc3ccccc3)CC2)c2ccc(F)cc2)cc1`, for which the compound was called inactive in assay [13] and in assay [11]. Further, the results for the Potency in assay [8], in assay [14] and in assay [10] were 10 µM (active), 1.58 µM (active) and 7.94 µM (active), respectively.

On to `CC(C)C(=O)Nc1ccc([N+](=O)[O-])c(C(F)(F)F)c1`, for which, in assay [7], the Potency result is “inactive”.

For `CN(C)CCC=C1c2ccccc2CCc2ccccc21`, in assay [6], the Potency is 7.94 µM (active).

In the case of `O=c1c(O)c(-c2ccc(O)c(O)c2)oc2cc(O)cc(O)c12`, the Potency in [9] was 5.62 µM (active). Further, in assay [14], the Potency entry was “inactive”.

`CCOC(=O)c1ncn2c1CN(C)C(=O)c1cc(F)ccc1-2`: the Potency in [7] was 1.58 µM (active).

The values above are taken from PubChem BioAssay (NCATS).
